# Results from PubChem BioAssay (NCATS).
# Results filed as inconclusive are left out. Active and inactive are the calls of the source. Calls come from the whole dose curve; as a rule, active = well fitted inhibition curve with a large enough effect; inconclusive = small, poorly fitted or top-dose-only effect; inactive = no such curve, though single readings can be large or run the other way.
# Target: Cytochrome P450 3A4 (Homo sapiens) (UniProt P08684)
# Assay: qHTS Assay for Inhibitors and Substrates of Cytochrome P450 3A4 (AID 884); note: nearly all actives have a fitted effect of over 50% in size
# Settings: recombinant CYP3A4, Luciferin-PPXE luminescence; series mostly up to 57.1 µM; activity change, negative = inhibition: at the top concentration
# Protocol: NIH Molecular Libraries Screening Centers Network [MLSCN]
# NIH Chemical Genomics Center [NCGC]
# The P450 gene superfamily is involved in the metabolism and clearance of xenobiotics. This assay used human CYP3A4 to measure the dealkylation of luciferin-6' phenylpiperazinylyl (Luciferin-PPXE; […]) to luciferin. The luciferin is then measured by luminescence after the addition of a luciferase detection reagent. Luciferin-PPXE concentration in the assay was equal to its KM for CYP3A4. Inhibitors and some substrates limit the production of luciferin, and decrease measured luminescence.
# NCGC Assay Protocol Summary:
# Two uL of enzyme and substrate mix (final concentrations: 20nM CYP3A4, 25uM Luciferin-PPXE, 200mM KPO4) were dispensed into a white, solid bottom 1536-well microtiter plate. 23nL of compound was transferred by a pin tool. The plate was incubated at RT for 10 min. Two uL of an NADPH regeneration solution (Promega supplied reagent) was dispensed and the reaction was allowed to continue for 60 min at RT. Then the reaction was stopped by reconstituted luciferin detection buffer. After another 20 min of incubation the plate was read on the ViewLux (Perkin Elmer) at 60 sec exposure and 2x2 binning. This protocol was carried out with Promega-Glo reagents and further information can be found at http://www.promega.com/tbs/tb325/tb325.pdf. Data were normalized to the to AC100 inhibition (57 uM ketoconazole).
# Keywords: P450, CYP3A4, Luciferase, MLSMR, MLSCN, NIH Roadmap, qHTS, NCGC
# % is set by controls: 0 for no effect and ±100 for the full control effect; potency is the fitted concentration of half-maximal effect.
# Chain of Cytochrome P450 3A4 (Homo sapiens) (P08684 whole entry, looked up): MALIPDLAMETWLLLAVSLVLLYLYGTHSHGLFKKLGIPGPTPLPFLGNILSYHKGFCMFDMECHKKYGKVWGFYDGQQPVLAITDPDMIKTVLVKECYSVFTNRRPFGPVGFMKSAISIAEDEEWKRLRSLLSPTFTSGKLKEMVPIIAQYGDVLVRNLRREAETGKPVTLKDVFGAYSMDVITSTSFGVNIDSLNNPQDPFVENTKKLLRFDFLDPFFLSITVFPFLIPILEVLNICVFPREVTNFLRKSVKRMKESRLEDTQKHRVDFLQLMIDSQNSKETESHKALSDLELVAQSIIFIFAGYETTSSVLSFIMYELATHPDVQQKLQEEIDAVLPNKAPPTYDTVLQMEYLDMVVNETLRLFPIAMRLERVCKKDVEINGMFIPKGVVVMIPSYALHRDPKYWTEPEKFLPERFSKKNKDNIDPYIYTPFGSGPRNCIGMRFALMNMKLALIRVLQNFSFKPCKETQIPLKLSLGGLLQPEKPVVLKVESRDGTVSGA
Compound,"activity change, negative = inhibition",Potency
Oc1cccc(O)c1O,-21.1% (inactive),–
CC(C)O,-21.1% (inactive),–
NCCN,-3.06% (inactive),–
COc1cc(S(C)=O)ccc1-c1nc2ncccc2[nH]1 (stereo not given),-19.9% (inactive),–
NCC(O)CC(=O)O (stereo not given),11.4% (inactive),–
O=C(O)[C@H]1CN(C/C=C/P(=O)(O)O)CCN1,-16.3% (inactive),–
Nc1nccs1,-12.5% (inactive),–
C[C@H]1O[C@@H](O[C@H]2[C@@H](O)C[C@H](O[C@H]3[C@@H](O)C[C@H](O[C@H]4CC[C@@]5(C)[C@H](CC[C@@H]6[C@@H]5C[C@@H](O)[C@]5(C)[C@@H](C7=CC(=O)OC7)CC[C@]65O)C4)O[C@@H]3C)O[C@@H]2C)C[C@H](O)[C@@H]1O,-3.91% (inactive),–
COC(=O)c1ccccc1O,-4.85% (inactive),–
O.O.O.O.O.O.O.O=S(=O)([O-])[O-].[Co+2],-10.5% (inactive),–
CC1=CC(=O)NS(=O)(=O)O1,1.63% (inactive),–
CCCCO,–,inactive
CCCCC[C@H](O)/C=C/[C@H]1[C@H](O)CC(=O)[C@@H]1C/C=C\CCCC(=O)O,-15.1% (inactive),–
CC/C=C\C/C=C\C/C=C\CCCCCCCC(=O)O,–,15.8 µM (active)
Nc1ncnc2c1ncn2[C@H]1CC[C@@H](CO)O1,-13.5% (inactive),–
C=CC(C)(O)CC/C=C(\C)CCC=C(C)C (stereo not given),-10.4% (inactive),–
ClC(Cl)Cl,-11.8% (inactive),–
CC1=CCC2CC1C2(C)C (stereo not given),-6.33% (inactive),–
CO,-2.4% (inactive),–
CCCCC,-11.2% (inactive),–

Compound,"activity change, negative = inhibition",Potency
OB(O)O,0.723% (inactive),–
CC1CCCC(C)N1NC(=O)c1ccc(Cl)c(S(N)(=O)=O)c1 (stereo not given),-43.8% (inactive),–
CC(=O)Oc1cccc2c1C(=O)c1c(OC(C)=O)cc(C(=O)O)cc1C2=O,-37% (inactive),–
OCc1ccccc1,-6.53% (inactive),–
OC[C@H]1O[C@@H]2O[C@H]3[C@H](O)[C@@H](O)[C@@H](O[C@H]4[C@H](O)[C@@H](O)[C@@H](O[C@H]5[C@H](O)[C@@H](O)[C@@H](O[C@H]6[C@H](O)[C@@H](O)[C@@H](O[C@H]7[C@H](O)[C@@H](O)[C@@H](O[C@H]1[C@H](O)[C@H]2O)O[C@@H]7CO)O[C@@H]6CO)O[C@@H]5CO)O[C@@H]4CO)O[C@@H]3CO,-14.2% (inactive),–
Cc1ccc(S(=O)(=O)O)cc1C,11.2% (inactive),–
CC(=O)Nc1ccc(OC(=O)c2ccccc2O)cc1,-23.2% (inactive),–
c1ccc2ccccc2c1,-4.12% (inactive),–
O=P(O)(O)O,-10.5% (inactive),–
O=C(O)[C@H]1C(=CCO)O[C@H]2CC(=O)N12,-21.9% (inactive),–
Cc1ncc[nH]1,6.56% (inactive),–
OCl,-6.18% (inactive),–
CC1CCC(NC(=O)N(CCCl)N=O)CC1 (stereo not given),-7.95% (inactive),–
N#Cc1ccc2c(c1)N(CCCN1CCC(O)CC1)c1ccccc1S2,-6.48% (inactive),–
NC(N)=O,-11.4% (inactive),–
OCC(O)CO,–,inactive
C/C=C/C=C/C(=O)O,-9.28% (inactive),–
CCOC(C)OCC,-7.34% (inactive),–
CC(=O)N=c1sc(S(N)(=O)=O)nn1C,-15.8% (inactive),–
CC(=O)[C@H]1CC[C@H]2[C@@H]3C=CC4=CC(=O)CC[C@@]4(C)[C@H]3CC[C@]12C,114% [at 25.6 µM] (inactive),–
